TDP1 cell CPT: growth inhibition of DT40 Tdp1-/-;hTDP1 cells with camptothecin (screen for TDP1 inhibitors). Potency, µM (doses to about 46.2 µM), without a hit: top-dose activity change, negative = growth inhibition, usual class: inhibitors. chicken DT40 Tdp1-/-;hTDP1 cells + 20 nM CPT, ATP luminescence, 48 h. 12% of 420,000 active; also: potency is read from the fitted curve at half-maximal effect; nearly all actives have a fitted effect of over 55% in size
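Chicken DT40 Tdp1-/- cells stably complemented with human TDP1 were seeded at 400 cells/well in medium containing 20 nM camptothecin, exposed to pin-transferred compounds, and grown at 37 °C for at least 48 hr. Viability was read as ATP luminescence.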
ELG1 DNA repair: ELG1-dependent DNA repair inhibition | HEK293T ELG1-luciferase reporter, luminescence, 16 h; DNA damage induced by 5-fluorouridine | Potency, µM (titrated, usually from 46.1 µM), for inactives: at the highest dose activity change, negative = inhibition, usual class: inhibitors | 2.3% of 330,000 active | AID 504467; also: potency is read from the fitted curve at half-maximal effect; nearly all actives have a fitted effect of over 55% in size
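Luminescence from the luciferase reporter, measured 30 min after ONE-Glo reagent at room temperature, was the read-out. Beforehand, 2,000 cells per well were exposed for 16 hr at 37 °C to 5-fluorouridine together with compound or vehicle.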
Giardia killer: kills Giardia lamblia; Giardia lamblia trophozoite viability; activity change, % at 7.66 µM, hits read low; 0.15% of 340,000 active; in the data active = activity change below about -80%; inconclusive = between about -30% and that limit;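 also: parasites exposed to compound for two days anaerobically before the ATP read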
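Compounds were tested on trophozoites seeded at 100 cells/well and held 48 hrs at 37 deg C anaerobically. An ATP-based luminescent kit measured the remaining live cells.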
DT40 TDP1 no CPT: qHTS for Inhibitors of human tyrosyl-DNA phosphodiesterase 1 (TDP1): qHTS in cells in absence of CPT | DT40 Tdp1-/- hTDP1 cells, no CPT, ATP luminescence, 48 h | Potency, µM (doses to about 46.2 µM), without a hit: at the highest dose activity change, negative = growth inhibition, most hits filed as inhibitors | 15% of 420,000 active | AID 686978, 2013; also: potency is read from the fitted curve at half-maximal effect; nearly all actives have a fitted effect of over 55% in size
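Readout: luminescence from CellTiter-Glo after 30 min in the dark at RT. Cells: DT40 Tdp1-/- with stable hTDP1, 400/well. Exposure: compounds alone, ≥48 hr, 37 °C.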
TDP1 block: inhibitors of human tyrosyl-DNA phosphodiesterase TDP1; 0.28% of 350,000 active; Potency, µM (doses to about 130 µM), for inactives: at the top dose activity change, negative = inhibition, usual class: inhibitors; Q9NUW8; recombinant TDP1, AlphaScreen DNA substrate cleavage; also: potency is read from the fitted curve at half-maximal effect; nearly all actives have a fitted effect of over 40% in size
Target sequence (Q9NUW8 whole entry, looked up): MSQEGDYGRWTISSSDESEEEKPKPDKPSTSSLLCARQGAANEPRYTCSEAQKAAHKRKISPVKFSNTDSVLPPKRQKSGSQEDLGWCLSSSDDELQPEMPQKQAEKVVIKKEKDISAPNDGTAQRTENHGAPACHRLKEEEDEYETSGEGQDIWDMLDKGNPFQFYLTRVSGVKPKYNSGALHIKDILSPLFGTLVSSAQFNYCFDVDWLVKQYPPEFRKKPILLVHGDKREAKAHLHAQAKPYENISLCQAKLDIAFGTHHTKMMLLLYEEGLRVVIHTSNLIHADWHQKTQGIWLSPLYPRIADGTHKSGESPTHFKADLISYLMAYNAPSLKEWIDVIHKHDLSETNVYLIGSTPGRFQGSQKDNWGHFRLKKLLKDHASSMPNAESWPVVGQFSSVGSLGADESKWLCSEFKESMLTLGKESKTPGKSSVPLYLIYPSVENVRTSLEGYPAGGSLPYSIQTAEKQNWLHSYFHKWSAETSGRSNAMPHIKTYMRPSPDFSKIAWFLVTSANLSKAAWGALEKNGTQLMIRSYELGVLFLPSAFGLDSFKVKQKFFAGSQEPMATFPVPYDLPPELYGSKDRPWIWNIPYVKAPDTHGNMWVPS
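Recombinant human Tdp1 (E. coli-expressed, 1 nM final) preincubated with compounds 15 min at room temperature, then 5'-biotin/3'-phosphotyrosine-FITC DNA substrate (15 nM final) added for 5 min. AlphaScreen beads (10 ug/ml final) added 10 min; cleavage lowers signal.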
IL-1B inflam inh: inhibitors of inflammasome signaling (IL-1 beta secretion). THP-1 LPS/ATP IL-1B secretion, AlphaLISA, 16 h; active compounds read low. activity change, % at 57.5 µM. 4.7% of 360,000 active. AID 743279; in the data active = activity change below about -50%; inconclusive = mostly about -30% to -49%
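THP-1 cells pretreated 1 hr with compounds (up to 57.5 uM final), then stimulated with LPS (250 ng/mL final) plus ATP (1.25 mM final); secreted IL-1B measured by AlphaLISA after 16 hr, decreased signal indicating inhibition.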
The depositor's hits bear a star; ? = inconclusive; . = no result shown. Most compounds without a hit are left out; they make up all but 19% or so of the library. Unless noted, calls follow the shape of the dose curve; as a rule, active = well fitted curve in the direction sought with a large enough effect; inconclusive = small, poorly fitted or top-dose-only effect, or another doubt; inactive = no such curve, though single readings can be large; an effect the other way counts as inactive or inconclusive. % is scaled to controls: 0 for no effect and ±100 for the full control effect.

SMILES	TDP1 cell CPT	ELG1 DNA repair	Giardia killer	DT40 TDP1 no CPT	TDP1 block	IL-1B inflam inh
COc1ccc(S(=O)(=O)N2CC(O)CC2C(=O)Nc2cccnc2)cc1 (stereo not given)	10%	5%	7	-2%	5%	2
O/N=C/c1ccc2ccccc2n1	-2%	?	-9	-21%	.	6
C/C(=N\NC(=O)c1c(Br)c(C)nn1C)c1cccc(NC(=O)C2CCC2)c1	-30%	-8%	3	?	3%	-25
Cn1ncc2c(Nc3cccc(C#N)c3)ncnc21	?	.	.	?	8%	.
CC(=O)Nc1ccc(NC(=O)C2CC(=O)N(Cc3ccccc3)C2)cc1 (stereo not given)	-2%	7%	8	4%	-5%	-24
O=C(NC1CCCCCC1)C1CCN(S(=O)(=O)c2ccccc2)CC1	-4%	2%	-1	-29%	5%	-10
O=C(NCC1CC1)C1Cc2c(-c3ccc(Cl)cc3)ccnc2O1 (stereo not given)	?	.	.	?	.	-21
Cc1nc(-n2nc(C)c(Cc3ccc4c(c3)OCO4)c2C)sc1C(=O)Nc1cccc(Cl)c1	?	.	.	16µM*	-13%	.
CC(=O)c1ccc(OCCCC(=O)OCC(=O)N2CCN(S(=O)(=O)c3ccc(C)cc3C)CC2)cc1	1%	.	-4	-1%	.	0
Cc1nnsc1C(=O)Nc1ccc(S(=O)(=O)N2CCC(C)CC2)cc1	?	7.3µM*	-8	10µM*	1%	-55*
O=C(NCC1CCCO1)c1cc2c(=O)[nH]c3ccccc3c2s1 (stereo not given)	-1%	?	4	-29%	0%	-6
CC1=C(C(=O)N(C(C)C)C(C)C)CC(CC(=O)NCc2cccs2)C(=O)N1Cc1ccc(F)cc1 (stereo not given)	?	.	.	?	.	-17
Cc1ccc(C=Nc2ccc(N(C)C)cc2)o1	5.2µM*	?	-4	2.1µM*	12%	20
O=C(c1ccc2nccnc2c1)N1CCCC(N2CCN(c3ccc(F)cc3)CC2)C1 (stereo not given)	?	-18%	-12	?	3%	19
CCOc1ccc(CNC(=O)C2CCN(c3nnc(C)c4c(C)n(-c5ccc(C)cc5)nc34)CC2)cc1	8.2µM*	-9%	-20	23µM*	?	-99*
CCc1ccc(Nc2nc3c(S(=O)(=O)c4cccc(Cl)c4)nnn3c3ccsc23)cc1	6.5µM*	.	.	4.6µM*	-3%	.
Cc1ccc(S(=O)(=O)N2CCCCC2)cc1NC(=O)Cn1ccsc1=N	?	17%	9	?	4%	-12
COc1ccc(-n2c(=O)c3c4c(sc3n(Cc3ccc(C(C)(C)C)cc3)c2=O)CCC4)c(OC)c1	?	.	.	?	3%	.
COC(=O)c1c(NC(=O)CCNCc2ccco2)sc2c1CCC2	23µM*	1%	15	?	0%	-51*
CCCSc1nc2c(cnn2-c2ccccc2)c(=O)n1N	-2%	?	10	?	1%	-63*
COc1ccccc1-c1ccc2ncnc(NCc3cnc(C)cn3)c2c1	?	.	.	18µM*	.	.
CC(C)[C@@H](CC(=O)N[C@@H]1CCNC[C@H]1C(=O)N[C@H](CC(=O)N[C@@H](CCC(=O)O)CC(=O)O)Cc1c[nH]c2ccccc12)NC(=O)C[C@H](CO)NC(=O)[C@@H]1CNCC[C@H]1N	.	.	.	.	-1%	.
CCO[C@H]1OC(C(=O)N2CCN(C)CC2)=C[C@@H](c2ccc(C(F)(F)F)cc2)[C@@H]1CCCO	-4%	1%	-5	-1%	0%	2
CCCN(CCC)c1nc2ccccc2nc1C(C#N)C(=O)OC(C)COC (stereo not given)	23µM*	12%	8	23µM*	10%	-51*
O=C(Nc1ccc(CN2CCOCC2)cc1)c1cccc(-c2cc3ccccc3oc2=O)c1	16µM*	?	7	?	5%	?
SMILES	TDP1 cell CPT	ELG1 DNA repair	Giardia killer	DT40 TDP1 no CPT	TDP1 block	IL-1B inflam inh
COc1ccc(CCNC(=O)c2ccc3c(c2)CCN3S(C)(=O)=O)cc1OC	-12%	.	.	?	5%	.
CCOC(=O)N1CCN(C(=O)c2oc3ccc(S(=O)(=O)N(CC)CC)cc3c2C)CC1	?	12µM*	14	?	.	53
COC(=O)c1ccc(C(=O)OC)c(NC(=S)N2CCN(C(=O)C3CCCO3)CC2)c1 (stereo not given)	-4%	13%	-12	-2%	6%	-13
COc1ccc(-n2ncc(C(=O)NCCCN3CCCCC3)c2C2CCN(C(=O)OC(C)(C)C)CC2)cc1	18µM*	.	.	18µM*	2%	.
O=C1C=C(c2ccc3ncccc3c2)C[C@@H](c2ccc(F)cc2)C1	?	?	3	?	4%	-4
COc1ccc(CNC(=O)c2sc(=O)n(Cc3ccc(S(=O)(=O)N(C)C)cc3)c2C)cc1	?	.	.	?	.	-12
CCc1nnc(NC(=O)c2nc(S(=O)(=O)Cc3ccc(C)cc3)ncc2Cl)s1	16µM*	?	0	21µM*	3%	-102*
O=C1Nc2ccc(Cl)cc2[C@@](C#CC2CC2)(C(F)(F)F)O1	?	.	.	17µM*	3%	.
COc1cccc(Nc2nnc(SCC(=O)Nc3sccc3C(N)=O)s2)c1	13µM*	15µM*	-8	8.2µM*	.	-4
CCN(CC)C(=O)Cn1c(=O)cc(C)c2c(C)nn(-c3cccc(Cl)c3C)c21	15µM*	.	.	12µM*	5%	.
Cc1cc(N2CCOCC2)nc2ccc(NC(=O)CCC(=O)N3CCN(c4ccccc4)CC3)cc12	?	?	18	?	7%	14
O=C(CSC1=NCCN1)C1COc2ccccc2O1 (stereo not given)	18µM*	10%	20	?	-4%	-13
O=C(N=C1SC2CS(=O)(=O)CC2N1CCc1ccccc1)C1CCCCC1 (stereo not given)	-12%	-7%	14	-23%	0%	14
C=Cc1ccc(N=Cc2ccc(N(C)C)cc2)cc1	-4%	.	.	-28%	.	.
CCOC(=O)c1cnc2c(OC)cccc2c1N1CCN(c2ccc(OC)cc2)CC1	?	?	11	16µM*	5%	-19
COC(=O)c1ccc(/C=C/c2c(-c3ccsc3)oc3ccc(N4CCOCC4)cc23)cc1	18µM*	-2%	1	?	.	37
COc1ccccc1C(=O)NC(CCSC)C(=O)NCC(c1cccs1)N1CCOCC1 (stereo not given)	-22%	8%	0	-24%	.	1

Screens as filed in PubChem BioAssay.
